# Data published in PubChem BioAssay (NCATS).
# Records with an inconclusive call do not appear. The source made the active and inactive calls. Calls follow the shape of the dose curve; as a rule, active = well fitted cell-killing curve with a large enough effect; inconclusive = small, poorly fitted or top-dose-only effect, or effect the other way; inactive = flat fitted curve, though single readings scatter.
# System: Tov112D
# Experiment: Primary qHTS to identify gynecologic anti-cancer compounds using libraries of approved drugs and bioactive compounds (AID 1345084); also: nearly all actives have a fitted effect of over 55% in size
# Settings: Gynecologic cancer cell panel viability, ATPlite luminescence, 48 h; series mostly up to 57.5 µM; activity change, negative = cytotoxicity: at the top concentration
# Method in brief: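 48 h compound exposure at 37 C, 5% CO2; five-point qHTS. ATPlite luminescence readout of cell ATP.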
# % is scaled to controls: 0 for no effect and ±100 for the full control effect; potency is read from the fitted curve at half-maximal effect.
SMILES,"activity change, negative = cytotoxicity",Potency
CC(=O)OC1CC(O)C(C)(C)C2CC(OC(C)=O)C3(C)C(CCC4(C)C(c5ccoc5)C(=O)C5OC543)C12C (centres undefined),-10.4% [at 25.3 µM] (inactive),
COc1cc(C(=O)O[C@H]2[C@@H]3C=CO[C@@H](O[C@@H]4O[C@H](CO)[C@@H](O)[C@H](O)[C@H]4O)[C@@H]3[C@@]3(CO)O[C@@H]23)ccc1O,1.58% [at 25.3 µM] (inactive),
COc1c(C(C)C)cc2c(c1O)[C@@]1(C(=O)O)CCCC(C)(C)C1CC2 (some centres undefined),-10.1% [at 38.5 µM] (inactive),
CCc1[nH]c2ccc(OC)cc2c1CCN(C)C,-2.52% (inactive),
COC(=O)C1(C)CCC(=O)C2(C)c3c(O)cc(C(C)C)cc3C(O)C(OC(C)=O)C12 (centres undefined),6.58% [at 25.3 µM] (inactive),
CN1[C@H]2C[C@H](OC(=O)[C@H](CO)c3ccccc3)C[C@@H]1[C@@H](O)C2,18.4% (inactive),
CC(C)(O)[C@H]1O[C@H]2CC[C@@]3(C)[C@@](O)(CC[C@H]4Cc5c([nH]c6ccccc56)[C@@]43C)C2=CC1=O,-7.61% [at 25.3 µM] (inactive),
CC1C/C=C/C(O)C(O)CC/C=C/c2cc(O)cc(O)c2C(=O)O1 (centres undefined),-0.187% [at 38.5 µM] (inactive),
COC1CC(OC2CCC3(C)C(=CCC4C3CCC3(C)C(C(C)OC5OC(COC6OC(CO)C(O)C(O)C6O)C(O)C(O)C5O)CCC43O)C2)OC(C)C1OC1OC(C)C(O)C(OC)C1O (centres undefined),-0.166% [at 11.6 µM] (inactive),
C1=C2CCCN[C@H]2[C@@H]2C[C@H]1[C@H]1CCCCN1C2,6.15% (inactive),
C[C@H]1O[C@@H](O[C@H]2C[C@@H](O)[C@]3(CO)C4C(CC[C@]3(O)C2)[C@@]2(O)CC[C@H](C3=CC(=O)OC3)[C@@]2(C)C[C@H]4O)[C@@H](O)[C@@H](O)[C@H]1O (some centres undefined),,112 nM (active)
CCN1C[C@]2(OC(=O)c3ccccc3NC(C)=O)CC[C@H](OC)[C@@]34[C@@H]2C[C@@H]([C@@H]13)[C@@]1(O)C[C@H](OC)[C@H]2C[C@@H]4[C@]1(O)[C@H]2OC,11.2% (inactive),
COCC1OC(=O)c2coc3c2C1(C)C1=C(C3=O)C2CCC(=O)C2(C)CC1O (centres undefined),0.536% [at 38.5 µM] (inactive),
Oc1ccc2c3c1O[C@H]1[C@H](N(CCCl)CCCl)CC[C@@]4(O)[C@@H](C2)N(CC2CC2)CC[C@]314,3.75% [at 11.6 µM] (inactive),
COC(=O)C1(C)CCC(O)C2(C)c3c(O)cc(C(C)C)cc3C(O)C(OC(C)=O)C12 (centres undefined),3.21% [at 25.3 µM] (inactive),
CC(C)=C1CC[C@]23CO[C@H](C2)[C@@](O)(C(=O)O)CCC13 (some centres undefined),-1.18% (inactive),
COC(=O)N1CCN(C(=O)Cc2ccc(Cl)c(Cl)c2)[C@@H](CN2CCCC2)C1,-1.46% (inactive),
COC1CC(OC2CCC3(C=O)C(CCC4C3CCC3(C)C(C5=CC(=O)OC5)CCC43O)C2)OC(C)C1OC1OC(CO)C(O)C(O)C1O (centres undefined),,100 nM (active)
CCCCCOc1cc2c(cc1-c1cc(/C=C/C(=O)O)ccc1O)C(C)(C)CCC2(C)C,5.98% (inactive),
CC(=O)OC12C(O)C(C)C3(O)C4C=C(C)C(=O)C4CC(CO)=CC3C1C2(C)C (centres undefined),0.317% [at 25.3 µM] (inactive),
CN1CCC[C@@H]1Cc1c[nH]c2ccc(Nc3ncccc3[N+](=O)[O-])cc12,6.56% (inactive),
CN(C)CCc1c[nH]c2ccc(CN3CCN(C)S3(=O)=O)cc12,6.06% (inactive),
CN1C(=O)c2ccccc2NC(=O)C1Cc1ccccc1 (centres undefined),0.582% (inactive),
C/C=C(\C)C(=O)OC1CC2C(C)(C)OC(=O)CC(OC(C)=O)C2(C)C2CC(OC(=O)C(C)C)C3(C)C(c4ccoc4)CC4OC43C12C (centres undefined),2.93% [at 25.3 µM] (inactive),
C[C@]12CC[C@H]3[C@@H]([C@H](O)CC4=CC(=O)CC[C@@]43C)[C@@H]1CC[C@@H]2O,14.9% (inactive),
COc1ccccc1CN[C@H]1C2CCN(CC2)[C@H]1C(c1ccccc1)c1ccccc1,-3.29% (inactive),
C=C1[C@@H]2CC[C@@]3(C)[C@H](c4ccoc4)OC(=O)C[C@]13O[C@H]1CC(=O)C(C)(C)[C@H](C(OC(C)=O)C(=O)OC)[C@]12C (some centres undefined),2.84% [at 25.3 µM] (inactive),
C=CC(C)(O)CC/C=C(\C)C(=O)O[C@H]1[C@H](O)[C@@H](CO)O[C@@H](OC(=O)[C@]23CCC(C)(C)CC2C2=CCC4[C@@]5(C)CC[C@H](O[C@@H]6O[C@H](CO[C@@H]7OC[C@H](O)[C@H](O)[C@H]7O[C@@H]7OC[C@@H](O)[C@H](O)[C@H]7O)[C@@H](O)[C@H](O)[C@H]6O)C(C)(C)C5CC[C@@]4(C)[C@]2(C)CC3)[C@@H]1OC1OC(C)C(O[C@@H]2OC[C@@H](O)[C@H](O[C@@H]3OC[C@@H](O)[C@H](O)[C@H]3O)[C@H]2O)C(O)C1O (some centres undefined),1.17% [at 6.55 µM] (inactive),
Cc1cn(C[C@H](N)C(=O)O)c(=O)n(Cc2cc(-c3ccccc3)sc2C(=O)O)c1=O,14.9% (inactive),
